Inconclusive results are not listed. Entries that show only a call come without a potency. Active and inactive are the calls of the source. The call rests on the fitted dose curve.
assay: qHTS assay to identify small molecule agonists of the AP-1 signaling pathway - cell viability counter screen (AID 1159525); conditions: ME-180 (cervical carcinoma) AP-1-bla cells viability, ATP luminescence, 5 h; series mostly up to 76.8 µM; further: nearly all actives have a fitted effect of over 55% in size
From the text: National Center for Advancing Translational Sciences [NCATS]
NIH Chemical Genomics Center [NCGC]
U.S. Environmental Protection Agency [EPA]
National Institutes of Environmental Health Sciences [NIEHS]
National Toxicology Program [NTP]
U.S. Food and Drug Administration [FDA]
Activator protein-1 (AP-1), a transcription factor, plays an important role in tumor genesis by regulating genes involved in cell proliferation, differentiation, apoptosis, and angiogenesis. AP-1 activity is induced by a complex network of signaling pathways that involves extracellular signals, such as growth factors. The AP-1 protein complex formed from c-Fos and c-Jun binding to the AP-1 response element results in transcriptional activation of genes containing such elements within their promoter.
Low molecular weight molecules have been discovered and developed to modulate various components of these signaling pathways, for example, MAP kinase inhibitors. However, many points of pathway modulation remain untested due to the lack of chemical probes making this signaling locus of general interest.
Using a beta-lactamase reporter-gene under control of the AP-1 response element, a cell-based assay [CellSensor(TM) AP-1-bla ME-180 developed by Invitrogen Corp.] was used to measure EGF-induced signaling. The Tox21 10K library compounds were measured for their ability to positively modulate the action of EC50 EGF on reporter gene activity. Compounds were screened in a 15-pt titration series in 1536-well format. The cytotoxicity of the Tox21 compound library against this cell line was tested in parallel by measuring the intra cellular ATP content in the same wells.
Tox21 Assay Protocol Summary:
2500 cells/5uL in Opti-MEM medium containing 0.5% dialyzed FBS, 0.1 mM NEAA, 1 mM sodium pyruvate and 10 mM HEPES was dispensed into 1536-well black wall/clear bottom plates using a Multidrop dispenser and cells were cultured at 37 degrees Celsius overnight. Next day 23 nL of compounds dissolved in DMSO, positive controls or DMSO were delivered to each well using a pin tool. The plates were incubated at 37 degrees Celsius for 5 hours. 1 uL of LiveBLAzerTM B/G FRET substrate (Solution A+B+C+D) was added to each well using a Flying Reagent Dispenser. After incubated at room temperature for 2.5 hours the plates were measured on an EnVision plate reader at Excitation 405nm, Emission1=460nm and Emission 2=530nm. The %Activity was determined from the ratio of 460nm/530nm.
After the plates were read for Beta-Lactamase assay on Envision; 3 ul Cell Titer Glo (Promega) was added to measure the cytotoxicity and the plates were then incubated at RT in dark for 30 min. The luminescence was read on ViewLux (Perkin Elmer, Shelton, CT) using 6 sec exposure. ViewLux data was expressed as relative luminescence units.
For primary data analysis, raw plate reads for each titration point were first normalized relative to […] EGF control (100%) and DMSO only wells (basal, 0%).
For primary data analysis for viability assay, raw plate reads for each titration point were first normalized Tetra n-octyl ammonium bromide control (-100%) and DMSO (control, 100%).
Potency means the concentration at half of the fitted maximal effect.

SMILES | Potency
CCS(=O)(=O)c1cccnc1S(=O)(=O)NC(=O)Nc1nc(OC)cc(OC)n1 | inactive
CCCCCCCCCCBr | inactive
CCOC(=O)C1(c2ccccc2)CCN(CCC(C#N)(c2ccccc2)c2ccccc2)CC1 | inactive
CCOc1cc(C(C)(C)C)ccc1C1COC(c2c(F)cccc2F)=N1 (stereo not given) | inactive
OC(Cc1ccccc1Cl)(Cn1cncn1)C1(Cl)CC1 (stereo not given) | inactive
CC(C)(c1ccc(O)c(-c2ccccc2)c1)c1ccc(O)c(-c2ccccc2)c1 | 17.4 µM (active)
Cl/C=C\CCl | inactive
Oc1c(Br)c(Br)c(Br)c(Br)c1Br | inactive
CN(C)C(=S)S | 38.9 µM (active)
CCC(C)c1cc([N+](=O)[O-])cc([N+](=O)[O-])c1OC(=O)C=C(C)C (stereo not given) | inactive
ClC(Cl)=C(c1ccc(Cl)cc1)c1ccc(Cl)cc1 | 44.7 µM (active)
N#CCc1ccc(Cl)cc1 | inactive
CCCN(CCC)CCc1c[nH]c2ccccc12 | inactive
N#C/C=C/c1ccccc1 | inactive
CCOC(=O)CC(=O)CCl | inactive
CC(C)OC(=O)C(O)(c1ccc(Cl)cc1)c1ccc(Cl)cc1 | 34.7 µM (active)
OC(c1ccc(Cl)cc1)(c1ccc(Cl)cc1)C(Cl)(Cl)Cl | inactive
Nc1ccc(Sc2ccc(N)cc2)cc1 | inactive
CC(=O)c1cc(C(C)(C)C)cc2c1CCC2(C)C | inactive
CCc1cc(C)cc(CC)c1-c1c(OC(=O)C(C)(C)C)n2n(c1=O)CCOCC2 | inactive

SMILES | Potency
O=c1oc2ccccc2c(O)c1Cc1c(O)c2ccccc2oc1=O | inactive
CC1(C)C(/C=C(\Cl)C(F)(F)F)C1C(=O)OC(C#N)c1cccc(Oc2ccccc2)c1 (stereo not given) | inactive
C[C@@H](Oc1ccc(Cl)cc1Cl)C(=O)O | inactive
Cc1cc(C)c(C2=C(OC(=O)CC(C)(C)C)C3(CCCC3)OC2=O)c(C)c1 | inactive
Cc1cc(C)cc(OP(=O)(Oc2cc(C)cc(C)c2)Oc2cc(C)cc(C)c2)c1 | inactive
BrCC(Br)c1ccccc1 (stereo not given) | inactive
CCCN(CC)CC1COC2(CCC(C(C)(C)C)CC2)O1 (stereo not given) | inactive
CC(C)(O)c1cnn2c(-c3ccc(F)c(-c4c(F)cccc4C#N)c3)cnc2n1 | inactive
O=C(Nc1ccc2[nH]ccc2c1)c1cc2cc(F)ccc2n1Cc1cccc(F)c1 | 27.5 µM (active)
CCCCCCCCCCCCBr | inactive
ClCc1ccccc1CCl | inactive
O=C(NC(=O)c1c(F)cccc1F)Nc1cc(Cl)c(OC(F)(F)C(F)F)c(Cl)c1 | inactive
Clc1ccc(-c2ccc(Cl)c(Cl)c2Cl)c(Cl)c1Cl | inactive
N#CCCO | inactive
Cc1cc(SCc2sc(-c3ccc(C(F)(F)F)c(F)c3)nc2C)ccc1OCC(=O)O | inactive
ClC1=C(Cl)[C@]2(Cl)[C@@H]3[C@@H](Cl)[C@@H](Cl)C[C@@H]3[C@@]1(Cl)C2(Cl)Cl | inactive
Cc1ccc(C(=O)Cl)cc1 | inactive
O=[N+]([O-])O.O=[N+]([O-])O.[Cd] | inactive
CCSC(C)CC1CC(=O)C(/C(CC)=N/OC/C=C/Cl)=C(O)C1 (stereo not given) | inactive
CN(CCCC(O)c1cccnc1)N=O (stereo not given) | inactive

Source: PubChem BioAssay (Tox21)
